Source: PubChem BioAssay
A number with no mark means an inactive call. No rule for the calls is given here.

What follows are molecules tested against Pantothenate synthetase (Mycobacterium tuberculosis (strain ATCC 25618 / H37Rv)) (UniProt P9WIL5) (assay: Recombinant Mtb pantothenate synthetase (PanC) inhibitors, coupled enzyme, confirmatory (AID 375;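 also: 0% = full reaction with vehicle and 100% = no enzyme background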)). Settings: coupled enzyme assay; at 10 µM, hits give high values.
Sequence of Pantothenate synthetase (Mycobacterium tuberculosis (strain ATCC 25618 / H37Rv)) (P9WIL5 whole entry, looked up): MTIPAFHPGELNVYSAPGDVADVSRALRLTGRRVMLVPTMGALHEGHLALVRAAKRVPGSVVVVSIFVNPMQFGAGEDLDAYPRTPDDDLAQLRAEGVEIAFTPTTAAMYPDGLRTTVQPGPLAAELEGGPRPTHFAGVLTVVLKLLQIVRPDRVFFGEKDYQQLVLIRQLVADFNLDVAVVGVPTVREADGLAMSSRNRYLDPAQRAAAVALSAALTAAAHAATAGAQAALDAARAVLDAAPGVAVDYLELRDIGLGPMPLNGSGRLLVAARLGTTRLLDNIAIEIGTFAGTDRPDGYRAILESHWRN
`COc1ccc(-c2cc(C(=O)N3CCN(Cc4ccccc4)CC3)no2)cc1OC` showed an inhibition of 3%. `COc1cc(C)nc(N2CCCC(C(=O)Nc3cccc(Cl)c3Cl)C2)n1` (centres undefined) was tested, and the inhibition was 0%. With `CS(=O)(=O)c1ccc2nc(NC(=O)C3C4C=CC(C4)C3C(=O)O)sc2c1` (centres undefined) the inhibition was 1%. `C=C(c1cccc2ccccc12)P(=O)(O)O` gave an inhibition of 2%. `c1ccc2c(c1)nc(-c1ccncc1)n1nnnc21` was tested, and the inhibition was 11%. Molecule `O=C(Nc1ccon1)c1cc(-c2ccccc2)nc2ccccc12` has an inhibition of 0%. Molecule `Cc1ccc(NC(=O)N2CCC(c3nc4c(nnn4Cc4cccc(Cl)c4)c(=O)[nH]3)CC2)cc1` has an inhibition of 0%. `Cc1c(NC(=O)c2noc3c2CCc2ccccc2-3)c(=O)n(-c2ccccc2)n1C` showed an inhibition of 0%. `CC(Oc1ccccc1)C(=O)NC1CC(C)(C)NC(C)(C)C1` (centres undefined) gave an inhibition of 0%. With `O=C(CSc1nnnn1Cc1ccccc1)Nc1ccc2c(c1)OCO2` the inhibition was 1%. `O=C(Nc1ccc(Br)cc1F)c1sccc1-n1cccc1` was tested, and the inhibition was 4%. `CC(C)COC(=O)C1C2C=CC3(CN(C(C)c4ccc(Br)cc4)C(=O)C13)O2` (centres undefined) was tested, and the inhibition was 8%. Work on `Cc1ccc(-n2c(SCC3CCCCO3)nnc2-c2ccco2)cc1` (centres undefined) yielded an inhibition of 6%. `Cc1c(/C(O)=C2/C(=O)C(=O)N(CCN3CCOCC3)C2c2cccs2)cnn1-c1ccccc1` (centres undefined) showed an inhibition of 8%. `CCOC(=O)CC(C#N)c1cn(C)c2ccccc12` (centres undefined) gave an inhibition of 4%. Work on `CCOC(=O)c1ccccc1NC(=O)CSc1nnc(COc2ccccc2C)n1C` yielded an inhibition of 2%. For `NC(N)=NS(=O)(=O)c1ccc(N)cc1`, the inhibition was 0%. Work on `Cc1nc2sc(C(c3ccccc3)N3CCN(c4ccccc4F)CC3)c(O)n2n1` (centres undefined) yielded an inhibition of 0%. Work on `O=C(NCc1ccco1)Nc1ccc2nsnc2c1` yielded an inhibition of 6%. With `CN1CCN(C(=O)CN(Cc2ccc(Cl)cc2)S(C)(=O)=O)CC1` the inhibition was 4%. `CC(=O)OCC(=O)[C@@]1(OC(C)=O)[C@@H](C)C[C@H]2[C@@H]3C[C@H](F)C4=CC(=O)C=C[C@]4(C)[C@@]3(F)[C@@H](O)C[C@@]21C` gave an inhibition of 0%. `O=C(NCCc1ccccc1)c1cc(-c2ccco2)on1` showed an inhibition of 5%. `O=c1c2ccccc2cnn1-c1nc2ccccc2s1` was tested, and the inhibition was 0%. `COc1ccccc1N1CCN(C(=O)c2oc3cc(C)c(C)cc3c2C)CC1` showed an inhibition of 0%. With `Cc1ccc(C2C(C(=O)c3sc(C)nc3C)=C(O)C(=O)N2CCN(C)C)o1` (centres undefined) the inhibition was 0%. For `CN1C2C=C3C(C#N)=C(N)C(C#N)(C#N)[C@@H](c4ccc(Cl)cc4)[C@@H]3C1CC2` (some centres undefined), the inhibition was 7%. For `COc1cccc(OCCOCCN(C)CCO)c1`, the inhibition was 2%. Work on `CC(=O)N1CCc2c(sc(NC(=O)c3ccc(S(=O)(=O)N(C)C)cc3)c2C#N)C1` yielded an inhibition of 0%. `COc1ccc(-n2nc(C(=O)Nc3ccc4c(c3)OCO4)c3c4ccccc4n(C)c3c2=O)cc1` was tested, and the inhibition was 2%. Molecule `Cc1nn(-c2ccccc2)c(C)c1C(=O)OCC(=O)c1c(N)n(CC(C)C)c(=O)n(C)c1=O` has an inhibition of 9%. Molecule `CC1CCCCC1NC(=O)Cn1ncc2ccccc21` (centres undefined) has an inhibition of 0%. In the case of `COc1ccc(S(=O)(=O)N2CCSC2c2ccccc2)cc1` (centres undefined), the inhibition is reported as 1%. Molecule `CCOC(=O)C1=C(NC#N)OC(C)=C(C)C1c1ccc(O)cc1` (centres undefined) has an inhibition of 0%. `CCC(NC(C)C)C(O)c1ccc(O)c(O)c1` (centres undefined) gave an inhibition of 0%. With `Cc1ccc(NC(=O)CN(c2ccc3c(c2)OCO3)S(=O)(=O)c2c(C)n[nH]c2C)cc1` the inhibition was 1%. Work on `CCn1nnc(NC(=O)c2cc3ccccc3o2)n1` yielded an inhibition of 0%. Work on `O=C(CN1CCCN(S(=O)(=O)c2ccc(Br)cc2)CC1)Nc1ccc2cn[nH]c2c1` yielded an inhibition of 0%. Work on `CC(C)[C@H](NC(=O)OC(C)(C)C)c1nnc(SCC(=O)Nc2ccc(Br)cc2)o1` yielded an inhibition of 0%. For `CCCCS(=O)(=O)NC1=NCN(CCOC(=O)c2ccccc2)CN1`, the inhibition was 0%.
